# Screens: PubChem, National Center for Advancing Translational Sciences (NCATS)
# IMPase cell inh: IMPase inhibition in cells | P97697 | CHO-M1 cells, IP1 accumulation, HTRF TR-FRET ratio | inhibition (IP1 accumulation), % at 46.1 µM | 120,000 tested, under 10 active | AID 901; active means well fitted curve in the direction sought with a large enough effect in the signal ratio, not every such curve was filed as active; inconclusive means small, poorly fitted or top-dose-only effect, or a change in a side signal; inactive means no such curve, though single readings can be large or run the other way; the % refers to the signal ratio;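 further: cells stimulated with carbachol in lithium chloride buffer; plate controls were DMSO basal wells for no effect and reference inhibitor wells for full effect; higher means more IMPase inhibition seen as more IP1 and lower FRET ratio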
#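 Elevated IP1 in lysates lowers TR-FRET signal (665/620 ratio and 620 channel reported). Cells were CHO-M1, given carbachol (50 uM as added) plus 50mM LiCl, pH 7.4, 30 min, 37C; compounds titrated up to 46 uM; AC50 by Hill equation.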
# ALDH1A1 inh: ALDH1A1 (human) enzyme inhibition; Purified ALDH1A1, NADH fluorescence, propionaldehyde substrate; actives 7.3% (n = 220,000); P00352; Potency, µM (series often up to 75.3 µM), without a hit: at the top dose activity, negative = inhibition, usual class: inhibitors; active means well fitted inhibition curve with a large enough effect, not every such curve was filed as active; inconclusive means small, poorly fitted or top-dose-only effect, or another doubt; inactive means no such curve, though single readings can be large or run the other way;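 further: potency means the concentration at half of the fitted maximal effect; plate controls were no enzyme wells and a reference inhibitor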
# 12-hLO inh: 12-hLO (ALOX12) enzyme inhibition. AID 1452. purified 12-hLO, xylenol orange hydroperoxide absorbance. Potency, µM (top dose mostly 57.1 µM), for inactives: top-dose activity change, negative = inhibition, usual class: inhibitors. actives 0.12% (n = 150,000). P18054; further: potency means the concentration at half of the fitted maximal effect; nearly all actives have a fitted effect of over 55% in size
# Target sequence (P18054 whole entry, looked up): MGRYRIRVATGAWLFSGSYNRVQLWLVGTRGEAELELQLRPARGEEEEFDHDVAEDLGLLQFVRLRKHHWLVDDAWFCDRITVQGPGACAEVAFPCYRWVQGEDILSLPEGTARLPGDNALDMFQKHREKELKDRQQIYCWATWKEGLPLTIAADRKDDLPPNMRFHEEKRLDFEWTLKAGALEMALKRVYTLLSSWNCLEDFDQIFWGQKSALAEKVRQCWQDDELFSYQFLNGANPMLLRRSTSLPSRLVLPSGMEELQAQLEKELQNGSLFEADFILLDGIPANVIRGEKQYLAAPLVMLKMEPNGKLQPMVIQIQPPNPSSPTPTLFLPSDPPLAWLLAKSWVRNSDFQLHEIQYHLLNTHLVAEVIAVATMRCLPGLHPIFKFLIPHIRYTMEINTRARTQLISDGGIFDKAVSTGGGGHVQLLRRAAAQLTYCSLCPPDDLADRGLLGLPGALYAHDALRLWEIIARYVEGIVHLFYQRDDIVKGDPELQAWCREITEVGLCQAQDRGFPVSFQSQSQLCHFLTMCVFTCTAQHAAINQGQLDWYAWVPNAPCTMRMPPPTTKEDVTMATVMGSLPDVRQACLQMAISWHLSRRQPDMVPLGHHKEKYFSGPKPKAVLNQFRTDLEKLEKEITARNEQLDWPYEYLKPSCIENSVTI
#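 Purified human 12hLO (150 nM), preincubated 15 min with compound, then 40 uM arachidonic acid for 30 min, room temperature, Hepes pH 7.0 with 0.01% Triton X-100. Hydroperoxide detected by ferrous iron/xylenol orange; 573/405 nm absorbance ratio gives reaction progress.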
# PNC inhibitor: perinucleolar compartment assembly inhibition; PC3M PTB-GFP, PNC prevalence imaging, 16 h; active compounds read low; actives 3.1% (n = 140,000); activity change (PNC), negative = inhibition, % at 10 µM;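 active means readout at or below -70, meaning at least 70% loss of cells showing the perinucleolar compartment, a nuclear body marking cancer cells; inconclusive means readout between -30 and a set limit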;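 further: plate controls were DMSO wells for no effect and camptothecin positive control wells for full effect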
#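 Compounds are pinned in duplicate onto adhered PC3M cells stably expressing GFP-tagged PTB and incubated 16 h at 37 C. Cells are then fixed, nuclei stained with Hoechst, and PNC-positive cells counted.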
# HPGD block: blocks human HPGD enzyme activity; actives 4.3% (n = 150,000); purified HPGD, NADH fluorescence kinetic, PGE2 substrate; Potency, µM, without a hit: at the highest dose activity change, negative = inhibition, most hits filed as inhibitors; P15428; active means well fitted inhibition curve with a large enough effect, not every such curve was filed as active; inconclusive means small, poorly fitted or top-dose-only effect, or another doubt; inactive means no such curve, though single readings can be large or run the other way; further: potency means the concentration at half of the fitted maximal effect
#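 NADH formation kinetics: reaction with 30 uM PGE2 and 1 mM NAD+ (final), 20 nM enzyme, Tris-HCl pH 8 with Tween 20, after 15 min compound preincubation at room temperature. Fluorescence change, last versus first of five reads.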
# IMPase Li cell: IMPase inhibition in cells with lithium potentiation. CHO-M1 cells, IP1 TR-FRET (IP-One), carbachol + lithium. Potency, µM (highest dose often 59.4 µM), without a hit: top-dose activity, negative = IMPase inhibition, usual class: inhibitors. actives 0.35% (n = 210,000). AID 1457;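 further: IP1 builds up when IMPase is blocked and the TR-FRET signal falls; potency means the concentration at half of the fitted maximal effect; plate controls were basal vehicle for no effect and high inhibitor control for full effect; nearly all actives have a fitted effect of over 50% in size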
#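 CHO cells stably expressing M1 receptor (2000/well) were cultured 16–30 h, then exposed to compounds with a small lithium addition for 30 min at 37C. IP1 was measured by TR-FRET competition; AC50 from Hill fits.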
# * = called active by the depositor; ? = inconclusive; . = no result given; ! = not confirmed by another sample; [ ] = remark or other dose. This is a sample that favours compounds with a hit; in the whole collection about 11% have one here. Unless noted, the call rests on the fitted dose curve; in most records, active means well fitted curve in the direction sought with a large enough effect; inconclusive means small, poorly fitted or top-dose-only effect, or another doubt; inactive means no such curve, though single readings can be large; an effect the other way counts as inactive or inconclusive. Unless noted, on the % scale 0 is the no-effect control and ±100 the full control effect.
SMILES,IMPase cell inh,ALDH1A1 inh,12-hLO inh,PNC inhibitor,HPGD block,IMPase Li cell
CCOC(=O)c1nonc1NC(C)=O,2,0%,5%,-100*,-5%,2%
O=C(Oc1ccc(N(Cc2cccs2)C2=NS(=O)(=O)c3ccccc32)cc1)c1ccc(Cl)cc1,13,22µM*,0%,15,-21%,13%
CCSc1ccccc1C(=O)NCc1ccco1,-3,2%,5%,?,13µM*,-5%[38.3 µM]
CCNC(=O)c1c(NC(=O)C2COc3ccccc3O2)sc2c1CCCC2 (stereo not drawn),0,7%,0%,?,-4%,5%[38.3 µM]
O=C(NCCN1CCOCC1)c1ccc(N2CCCC2)c([N+](=O)[O-])c1,.,16µM*,.,.,.,-5%
COc1ccc(C2C(C(=O)c3ccccc3)N3c4ccccc4C=CC3C2[N+](=O)[O-])cc1 (stereo not drawn),.,25µM*,.,.,.,13%
c1ccc(Cc2nnc3n2N=C(c2ccccc2)CS3)cc1,.,?,.,.,.,16%
Clc1ccc(/C=C/c2ncc3ccccn23)cc1,.,-3%,.,.,.,1%
Cc1ccccc1Nc1nc(N)nc(CSCc2c(C)noc2C)n1,10,14µM*,8%,?,-17%,39%[38.3 µM]
O=C(c1ccc(-c2ccccc2)cc1)N1CCCC1,6,-15%,-6%,11,1.6µM*,16%[38.3 µM]
CCc1ccc(S(=O)(=O)/N=C2/C=C(Sc3ncn[nH]3)C(=O)c3ccccc32)cc1,.,5µM*,?,-123*,1.6µM*,33%
Oc1oc(-c2ccco2)nc1C=Nc1ccccc1,13,22µM*,-9%,32,-1%,8%[38.3 µM]
COc1ccc(CNC(=O)[C@H](C)[C@@H]2C[C@@]2(C)[C@@H](NC(=O)OCc2ccccc2)c2ccccc2)cc1OC,.,-4%,-13%,37,?,15%
O=C(Cn1c(=O)n(Cc2ccco2)c(=O)c2c3c(sc21)CCCC3)Nc1ccccc1,8,?,-3%,9,-11%,15%[38.3 µM]
CN(C)/C=C1/C=C(c2ccccc2)OC1=O,7,?,-17%,37,-11%,29%[38.3 µM]
NC(CO)C(=O)NNCc1ccc(O)c(O)c1O (stereo not drawn),.,3.4µM*,0%,17,-9%,13%
Cc1cc(F)ccc1S(=O)(=O)Nc1ccc2oc3c(c2c1)CC(C)CC3 (stereo not drawn),13,.,.,.,.,.
COc1ccc(C(=O)N2CCCC(c3ccccc3)C2)cc1 (stereo not drawn),15,?,4%,48,16µM*,2%[38.3 µM]
CCN(CC)S(=O)(=O)c1ccc(OC)c(NC(=S)Nc2cccc(C)c2)c1,.,11µM*,-19%,15,-14%,3%
Cc1cc(C)c(S(=O)(=O)NCC23C=CC(O2)C2C(=O)N(c4ccccc4)C(=O)C23)c(C)c1 (stereo not drawn),1,2.5µM*,-4%,87,35µM*,-8%[38.3 µM]
COc1ccc(-c2nnc3ccc(SC)nn23)cc1,9,?,1%,-12,32µM*,-17%[38.3 µM]
Cc1ccc(/C=C/C(=O)Nc2ccc([N+](=O)[O-])cc2)o1,-9,12µM*,?,11,.,.
CC(C)OC(=O)/C(=C/c1cccnc1)NC(=O)c1ccccc1,-7,11%,-1%,-92*,4%,-6%
NS(=O)(=O)c1ccc(NC(=O)N2c3ccccc3Sc3ccccc32)cc1,2,4%,16µM*,18,-9%,1%[38.3 µM]
COc1ccc(-c2cc(C(=O)OCC(=O)c3cccc([N+](=O)[O-])c3)c3cc(C)ccc3n2)cc1,.,12%,1%,-8,-2%,-5%
SMILES,IMPase cell inh,ALDH1A1 inh,12-hLO inh,PNC inhibitor,HPGD block,IMPase Li cell
CCOc1nc(NCCO)nc(NCCC2=CCCCC2)n1,-8,?,3%,-100*,-8%,0%
Cc1ccc(-n2nnnc2SCn2nnc3ccccc3c2=O)cc1,5,?,-4%,?,-24%,4%[38.3 µM]
CC(C)CC(=O)N1CCN(Cc2ccccc2[N+](=O)[O-])CC1,.,0.089µM*,.,.,.,10%
CCc1ccc(S(=O)(=O)N(C(=O)Oc2ccccc2)c2ccc3oc(C)c(C(=O)OC)c3c2)cc1,-6,.,.,.,.,.
NCCC[C@@H](CC(=O)N[C@@H]1CCNC[C@H]1C(=O)N[C@H](CC(=O)N[C@@H](CCC(=O)O)CC(=O)O)Cc1ccccc1)NC(=O)C[C@H](Cc1c[nH]c2ccccc12)NC(=O)[C@@H]1CNCC[C@H]1N,.,6%,0%,.,-5%,-9%
N#Cc1ccc(Oc2cccc(C(=O)O)c2)cc1C#N,11,7%,-2%,6,.,.
O=C(N/N=C/c1ccccc1)c1[nH]c2ccc(Br)cc2c1-c1ccccc1,-7,-4%,-2%,?,-22%,-5%
CCn1nnc(NC(=O)c2sc3ccccc3c2Cl)n1,1,3.2µM*,-5%,-17,-17%,-24%
CCc1nnc(NS(=O)(=O)c2ccc(N/C=C\C(=O)c3ccc(F)cc3)cc2)s1,.,?,.,.,.,5%
CCOC(=O)N/N=C1/C[C@@H](O)[C@@H](O)[C@@H]2[C@@H]3C(=O)N([C@@H](C)c4ccccc4)C(=O)[C@H]3CC[C@H]12,.,7%[13.5 µM],.,.,.,.
COC(=O)NC1(C(F)(F)F)C(=O)NC(C)=C1C(=O)OC (stereo not drawn),-16,13%,-1%,-107*,3%,29%[38.3 µM]
COc1cccc(N=C2C(=O)N3CCCc4cccc2c43)c1,.,0.16µM*,-1%,16,-11%,4%
COc1ccc(C)cc1-n1nnnc1SCn1nnc2ccccc2c1=O,8,18µM*,-2%,-16,-15%,4%[38.3 µM]
COc1cccc(C(=O)Nc2c(F)cccc2F)c1,.,1%,.,.,.,-6%
COc1ccc(/C(C)=N/NC(=S)NCCc2ccccc2)cc1,.,3%,.,.,.,11%
COc1cc2cc3c4cc(OC)c(OC)cc4cc[n+]3c(C)c2cc1OC,8[20.6 µM],?,2%,.,124%,34%
CCOC(=O)c1cnc2c(ccc3ccccc32)c1Nc1ccccc1O,7,.,.,.,.,.
CCn1c(=O)cc(OCC(=O)N2CCN(c3ccc(F)cc3)CC2)c2ccccc21,.,-12%,.,.,.,-4%
Cc1ccc(C(=O)CC(=O)c2ccc(C(C)(C)C)cc2)cc1,.,3%,.,.,.,-5%
CN(C(=O)c1ccc2c(Cl)c3c(nc2c1)CCC3)c1ccccc1,.,?,2%,-13,4.5µM*,16%
O=C(CSc1ncnc2ccccc12)Nc1ccc2c(c1)OCO2,4,11µM*,1%,40,-7%,24%[38.3 µM]
N#CC1=C2SCN(Cc3ccccc3)CN2C(=O)CC1c1ccccc1F (stereo not drawn),-4,10µM*,-14%,-9,28µM*,3%[38.3 µM]
N#C/C(=C/c1ccc([N+](=O)[O-])cc1)C(=O)Nc1ccccc1O,.,7.9µM*,-20%,-10,-3%,10%
